Measured values taken from paper PMC7862700, “An all-to-all approach to the identification of sequence-specific readers for epigenetic DNA modifications on cytosine”.

Key:
Experiment in all cases: DAPPL (digital affinity profiling via proximity ligation, sequencing); 10 mM Tris-HCl pH 7.5, 50 mM NaCl, 1 mM DTT, 4% glycerol, room temperature, 30 min; GST-TFs on glutathione beads, 16-mer random dsDNA library, 0.1% formaldehyde crosslink after washing; high values mean tight binding
FLI1 = molecular target: T1, FLI1 (Homo sapiens, UniProt Q01543 1-452); conditions: protein: recombinant; tags: N-terminal GST; dsDNA, one strand shown
T1 sequence: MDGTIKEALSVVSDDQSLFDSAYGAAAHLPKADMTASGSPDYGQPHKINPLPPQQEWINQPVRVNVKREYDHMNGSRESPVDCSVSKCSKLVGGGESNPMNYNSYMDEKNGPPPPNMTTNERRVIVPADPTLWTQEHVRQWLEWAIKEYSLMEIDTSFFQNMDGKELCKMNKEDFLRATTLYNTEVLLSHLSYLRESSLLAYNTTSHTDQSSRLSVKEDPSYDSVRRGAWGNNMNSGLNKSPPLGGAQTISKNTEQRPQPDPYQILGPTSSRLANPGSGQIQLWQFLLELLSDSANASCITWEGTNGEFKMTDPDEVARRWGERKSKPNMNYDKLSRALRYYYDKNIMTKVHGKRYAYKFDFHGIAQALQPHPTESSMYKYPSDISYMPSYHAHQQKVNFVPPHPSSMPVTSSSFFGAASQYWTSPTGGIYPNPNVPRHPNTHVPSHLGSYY
How it was run: (§1)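 Pools of DNA-barcoded human transcription factors, expressed in yeast as GST fusions on glutathione beads and combined with a tag-only sample, were incubated with 200 nmole of a 16-mer random double-stranded DNA library. Incubation took 30 min at room temperature in Tris/NaCl/DTT/glycerol buffer and was followed by washing, 0.1% formaldehyde crosslinking, proximity ligation (BsaI/T4 ligase, 1 h, 37 °C), PCR amplification and sequencing on an Illumina NextSeq500. Binding signal is the ratio of a hexamer's read frequency for a factor to its frequency for the tag-only sample.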

ELK1 = molecular target: T2, ELK1 (Homo sapiens, UniProt P19419 1-428); conditions: protein: recombinant; tags: N-terminal GST; dsDNA, one strand shown
T2 sequence: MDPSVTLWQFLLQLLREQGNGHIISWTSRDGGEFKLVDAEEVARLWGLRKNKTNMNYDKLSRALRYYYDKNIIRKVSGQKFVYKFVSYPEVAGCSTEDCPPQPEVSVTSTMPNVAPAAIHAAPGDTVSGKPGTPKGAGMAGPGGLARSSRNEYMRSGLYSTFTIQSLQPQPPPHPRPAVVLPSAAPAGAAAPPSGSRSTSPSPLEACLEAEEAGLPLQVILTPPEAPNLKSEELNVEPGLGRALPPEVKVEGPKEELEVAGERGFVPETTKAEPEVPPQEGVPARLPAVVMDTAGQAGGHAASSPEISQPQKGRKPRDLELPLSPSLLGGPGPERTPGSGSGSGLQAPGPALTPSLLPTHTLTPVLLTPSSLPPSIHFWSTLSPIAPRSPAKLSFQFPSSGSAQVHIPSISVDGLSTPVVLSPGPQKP
How it was run: as §1

GABPA = molecular target: T3, GABPA (Homo sapiens, UniProt Q06546 1-454); conditions: protein: recombinant; tags: N-terminal GST; dsDNA, one strand shown
T3 sequence: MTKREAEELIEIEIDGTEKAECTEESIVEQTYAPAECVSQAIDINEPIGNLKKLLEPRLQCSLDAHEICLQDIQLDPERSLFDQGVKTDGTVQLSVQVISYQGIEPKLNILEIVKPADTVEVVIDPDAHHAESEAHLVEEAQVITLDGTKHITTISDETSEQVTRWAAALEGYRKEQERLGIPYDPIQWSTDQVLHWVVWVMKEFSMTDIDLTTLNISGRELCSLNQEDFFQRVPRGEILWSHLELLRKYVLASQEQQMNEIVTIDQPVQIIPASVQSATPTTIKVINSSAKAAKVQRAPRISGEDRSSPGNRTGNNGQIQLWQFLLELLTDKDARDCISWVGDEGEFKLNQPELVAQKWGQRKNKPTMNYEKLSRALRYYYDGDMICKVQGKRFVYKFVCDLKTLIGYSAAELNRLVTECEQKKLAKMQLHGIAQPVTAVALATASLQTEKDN
How it was run: as §1

ERG = molecular target: T4, ERG (Homo sapiens, UniProt P11308 1-479); conditions: protein: recombinant; tags: N-terminal GST; dsDNA, one strand shown
T4 sequence: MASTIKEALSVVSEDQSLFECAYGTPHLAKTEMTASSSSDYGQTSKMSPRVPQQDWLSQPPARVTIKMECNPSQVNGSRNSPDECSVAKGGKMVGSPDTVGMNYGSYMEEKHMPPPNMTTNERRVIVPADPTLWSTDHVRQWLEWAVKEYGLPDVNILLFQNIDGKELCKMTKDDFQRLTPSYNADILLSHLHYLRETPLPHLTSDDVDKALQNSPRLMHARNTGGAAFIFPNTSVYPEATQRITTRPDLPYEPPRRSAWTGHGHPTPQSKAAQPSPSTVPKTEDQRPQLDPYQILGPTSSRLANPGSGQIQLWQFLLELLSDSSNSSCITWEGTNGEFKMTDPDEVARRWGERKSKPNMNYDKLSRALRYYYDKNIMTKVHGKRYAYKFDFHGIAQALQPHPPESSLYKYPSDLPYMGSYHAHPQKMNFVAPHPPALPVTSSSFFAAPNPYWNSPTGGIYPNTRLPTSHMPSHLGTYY
How it was run: as §1

ELF1 = ELF1 (Homo sapiens, UniProt P32519 1-619); conditions: protein: recombinant; tags: N-terminal GST; dsDNA, one strand shown
How it was run: as §1

EHF = molecular target: T5, EHF (Homo sapiens, UniProt Q9NZC4 1-300); conditions: protein: recombinant; tags: N-terminal GST; dsDNA, one strand shown
T5 sequence: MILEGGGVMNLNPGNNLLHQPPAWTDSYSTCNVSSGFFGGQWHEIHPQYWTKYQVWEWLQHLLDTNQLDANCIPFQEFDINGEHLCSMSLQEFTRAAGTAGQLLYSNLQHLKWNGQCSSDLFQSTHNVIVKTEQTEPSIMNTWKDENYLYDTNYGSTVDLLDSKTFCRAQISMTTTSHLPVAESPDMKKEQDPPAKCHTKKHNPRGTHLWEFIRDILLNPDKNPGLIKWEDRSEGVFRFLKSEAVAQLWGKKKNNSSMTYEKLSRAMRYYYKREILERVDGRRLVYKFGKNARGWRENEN
How it was run: as §1

SPI1 = SPI1 (Homo sapiens, UniProt P17947 1-270); conditions: protein: recombinant; tags: N-terminal GST; dsDNA, one strand shown
How it was run: as §1

SPIB = SPIB (Homo sapiens, UniProt Q01892 1-262); conditions: protein: recombinant; tags: N-terminal GST; dsDNA, one strand shown
How it was run: as §1

ELK3 = molecular target: T6, ELK3 (Homo sapiens, UniProt P41970 1-407); conditions: protein: recombinant; tags: N-terminal GST; dsDNA, one strand shown
T6 sequence: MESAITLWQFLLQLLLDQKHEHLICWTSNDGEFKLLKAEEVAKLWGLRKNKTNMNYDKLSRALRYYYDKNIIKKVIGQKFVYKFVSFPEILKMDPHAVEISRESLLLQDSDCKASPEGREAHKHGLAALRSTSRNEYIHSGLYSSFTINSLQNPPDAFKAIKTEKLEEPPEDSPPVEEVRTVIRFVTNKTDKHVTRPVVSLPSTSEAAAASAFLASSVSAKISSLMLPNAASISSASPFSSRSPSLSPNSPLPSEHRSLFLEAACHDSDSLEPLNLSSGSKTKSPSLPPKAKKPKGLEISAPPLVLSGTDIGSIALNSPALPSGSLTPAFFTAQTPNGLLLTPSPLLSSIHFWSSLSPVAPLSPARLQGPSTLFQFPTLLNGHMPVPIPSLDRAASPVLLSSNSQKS
How it was run: as §1

FEV = molecular target: T7, FEV (Homo sapiens, UniProt Q99581 1-238); conditions: protein: recombinant; tags: N-terminal GST; dsDNA, one strand shown
T7 sequence: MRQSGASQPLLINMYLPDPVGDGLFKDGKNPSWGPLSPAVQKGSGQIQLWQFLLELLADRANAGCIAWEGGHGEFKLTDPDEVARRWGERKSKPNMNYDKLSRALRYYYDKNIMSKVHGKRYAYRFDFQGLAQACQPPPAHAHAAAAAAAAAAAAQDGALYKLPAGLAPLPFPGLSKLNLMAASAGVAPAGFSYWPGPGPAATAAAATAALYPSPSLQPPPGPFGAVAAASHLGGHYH
How it was run: as §1

ETV5 = ETV5 (Homo sapiens, UniProt P41161 1-510); conditions: protein: recombinant; tags: N-terminal GST; dsDNA, one strand shown
How it was run: as §1

HSF1 = HSF1 (Homo sapiens, UniProt Q00613 1-529); conditions: protein: recombinant; tags: N-terminal GST; chain copies: 3; dsDNA, one strand shown
How it was run: as §1

SPIC = molecular target: T8, SPIC (Homo sapiens, UniProt Q8N5J4 1-248); conditions: protein: recombinant; tags: N-terminal GST; dsDNA, one strand shown
T8 sequence: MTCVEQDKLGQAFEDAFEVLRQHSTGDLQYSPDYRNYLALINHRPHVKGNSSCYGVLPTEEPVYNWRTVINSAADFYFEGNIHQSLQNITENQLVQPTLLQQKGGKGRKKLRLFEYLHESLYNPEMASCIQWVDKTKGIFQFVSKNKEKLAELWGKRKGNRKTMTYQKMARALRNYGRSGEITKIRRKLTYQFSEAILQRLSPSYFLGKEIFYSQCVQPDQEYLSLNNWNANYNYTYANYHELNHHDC
How it was run: as §1

ELF4 = ELF4 (Homo sapiens, UniProt Q99607 1-663); conditions: protein: recombinant; tags: N-terminal GST; dsDNA, one strand shown
How it was run: as §1

ELK4 = molecular target: T9, ELK4 (Homo sapiens, UniProt P28324-2 1-405); conditions: protein: recombinant; tags: N-terminal GST; dsDNA, one strand shown
T9 sequence: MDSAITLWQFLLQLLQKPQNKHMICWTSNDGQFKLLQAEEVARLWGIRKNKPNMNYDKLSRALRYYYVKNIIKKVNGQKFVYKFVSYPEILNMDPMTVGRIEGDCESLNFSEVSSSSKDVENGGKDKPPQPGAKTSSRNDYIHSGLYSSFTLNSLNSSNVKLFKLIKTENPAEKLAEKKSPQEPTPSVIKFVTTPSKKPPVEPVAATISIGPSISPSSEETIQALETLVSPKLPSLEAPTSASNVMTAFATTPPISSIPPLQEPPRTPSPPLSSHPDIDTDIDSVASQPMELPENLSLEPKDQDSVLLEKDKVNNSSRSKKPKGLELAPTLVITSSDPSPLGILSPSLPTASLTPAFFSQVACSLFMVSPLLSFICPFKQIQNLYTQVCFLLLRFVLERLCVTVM
How it was run: as §1

ETV2 = molecular target: T10, ETV2 (Homo sapiens, UniProt O00321 1-342); conditions: protein: recombinant; tags: N-terminal GST; dsDNA, one strand shown
T10 sequence: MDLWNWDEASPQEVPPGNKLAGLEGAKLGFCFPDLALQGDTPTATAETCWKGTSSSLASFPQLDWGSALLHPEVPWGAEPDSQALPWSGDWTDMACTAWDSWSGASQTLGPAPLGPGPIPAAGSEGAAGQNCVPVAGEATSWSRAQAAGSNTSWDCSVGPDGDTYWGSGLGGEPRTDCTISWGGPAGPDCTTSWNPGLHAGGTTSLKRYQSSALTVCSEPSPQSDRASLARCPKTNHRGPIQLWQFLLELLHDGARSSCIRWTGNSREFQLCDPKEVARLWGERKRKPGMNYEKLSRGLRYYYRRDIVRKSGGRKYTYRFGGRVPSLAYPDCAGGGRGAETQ
How it was run: as §1

ELF3 = molecular target: T11, ELF3 (Homo sapiens, UniProt P78545 1-371); conditions: protein: recombinant; tags: N-terminal GST; dsDNA, one strand shown
T11 sequence: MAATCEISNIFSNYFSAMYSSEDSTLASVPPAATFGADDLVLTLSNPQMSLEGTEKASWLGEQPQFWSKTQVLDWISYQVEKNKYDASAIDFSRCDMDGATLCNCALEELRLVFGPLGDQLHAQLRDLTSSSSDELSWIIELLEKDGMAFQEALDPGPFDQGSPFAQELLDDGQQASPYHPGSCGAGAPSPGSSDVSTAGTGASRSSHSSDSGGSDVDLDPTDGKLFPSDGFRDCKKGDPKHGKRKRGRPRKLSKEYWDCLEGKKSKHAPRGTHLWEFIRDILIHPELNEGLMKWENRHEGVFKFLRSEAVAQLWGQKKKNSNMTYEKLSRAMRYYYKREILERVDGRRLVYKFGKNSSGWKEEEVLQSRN
How it was run: as §1

CRX = CRX (Homo sapiens, UniProt O43186 1-299); conditions: protein: recombinant; tags: N-terminal GST; dsDNA, one strand shown
How it was run: as §1

ETV1 = ETV1 (Homo sapiens, UniProt P50549 1-477); conditions: protein: recombinant; tags: N-terminal GST; dsDNA, one strand shown
How it was run: as §1

Chain of ELF1 (P32519 whole entry): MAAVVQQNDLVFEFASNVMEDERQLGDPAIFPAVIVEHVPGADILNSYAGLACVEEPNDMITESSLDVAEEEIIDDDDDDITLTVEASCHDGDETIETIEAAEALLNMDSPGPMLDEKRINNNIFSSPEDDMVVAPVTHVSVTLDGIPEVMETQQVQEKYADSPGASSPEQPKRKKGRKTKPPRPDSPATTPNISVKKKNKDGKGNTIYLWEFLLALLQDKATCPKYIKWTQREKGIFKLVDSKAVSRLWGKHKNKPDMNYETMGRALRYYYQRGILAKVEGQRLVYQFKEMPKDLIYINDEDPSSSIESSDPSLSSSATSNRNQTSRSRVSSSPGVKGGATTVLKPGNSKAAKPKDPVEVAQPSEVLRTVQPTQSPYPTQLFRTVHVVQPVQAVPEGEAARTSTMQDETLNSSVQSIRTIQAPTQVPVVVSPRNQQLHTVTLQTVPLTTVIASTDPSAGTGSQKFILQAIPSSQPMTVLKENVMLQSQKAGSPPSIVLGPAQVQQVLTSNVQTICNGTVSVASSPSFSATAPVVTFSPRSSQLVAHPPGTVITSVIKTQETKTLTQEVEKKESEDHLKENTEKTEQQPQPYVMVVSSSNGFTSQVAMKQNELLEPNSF
Chain of SPIB (Q01892 whole entry): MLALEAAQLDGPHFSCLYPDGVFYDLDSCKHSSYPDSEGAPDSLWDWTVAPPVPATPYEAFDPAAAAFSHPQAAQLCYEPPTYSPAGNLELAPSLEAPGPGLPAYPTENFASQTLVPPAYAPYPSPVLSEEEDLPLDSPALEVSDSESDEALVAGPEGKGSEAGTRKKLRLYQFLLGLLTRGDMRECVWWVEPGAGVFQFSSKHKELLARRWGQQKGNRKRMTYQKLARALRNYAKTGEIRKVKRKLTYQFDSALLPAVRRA
Chain of ETV1 (P50549 whole entry): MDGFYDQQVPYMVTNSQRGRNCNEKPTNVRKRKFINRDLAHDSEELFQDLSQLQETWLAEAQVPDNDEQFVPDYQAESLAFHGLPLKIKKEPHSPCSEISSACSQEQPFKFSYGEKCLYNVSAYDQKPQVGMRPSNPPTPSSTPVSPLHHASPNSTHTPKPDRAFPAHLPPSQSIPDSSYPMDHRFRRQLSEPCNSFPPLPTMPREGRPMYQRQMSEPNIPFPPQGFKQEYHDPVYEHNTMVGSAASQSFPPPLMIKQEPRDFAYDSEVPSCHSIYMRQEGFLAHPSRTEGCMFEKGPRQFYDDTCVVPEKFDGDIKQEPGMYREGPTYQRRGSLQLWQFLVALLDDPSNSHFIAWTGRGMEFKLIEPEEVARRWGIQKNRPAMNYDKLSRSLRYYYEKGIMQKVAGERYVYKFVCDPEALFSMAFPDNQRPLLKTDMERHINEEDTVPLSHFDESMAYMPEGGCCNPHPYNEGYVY
Chain of ETV5 (P41161 whole entry): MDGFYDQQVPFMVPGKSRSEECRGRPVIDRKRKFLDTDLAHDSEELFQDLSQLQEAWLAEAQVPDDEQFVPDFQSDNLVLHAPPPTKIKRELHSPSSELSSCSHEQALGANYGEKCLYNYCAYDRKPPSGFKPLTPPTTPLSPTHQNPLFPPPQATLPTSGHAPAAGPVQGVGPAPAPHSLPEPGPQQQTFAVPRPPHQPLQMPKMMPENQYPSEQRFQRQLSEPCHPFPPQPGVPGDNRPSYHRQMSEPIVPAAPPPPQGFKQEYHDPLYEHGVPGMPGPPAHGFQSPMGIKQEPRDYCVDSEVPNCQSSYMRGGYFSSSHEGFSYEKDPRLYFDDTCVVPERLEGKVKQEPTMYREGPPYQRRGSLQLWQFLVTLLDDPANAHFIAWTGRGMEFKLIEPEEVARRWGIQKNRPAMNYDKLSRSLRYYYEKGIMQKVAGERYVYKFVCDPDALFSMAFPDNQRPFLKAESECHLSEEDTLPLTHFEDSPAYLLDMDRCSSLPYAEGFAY
Chain of HSF1 (Q00613 whole entry): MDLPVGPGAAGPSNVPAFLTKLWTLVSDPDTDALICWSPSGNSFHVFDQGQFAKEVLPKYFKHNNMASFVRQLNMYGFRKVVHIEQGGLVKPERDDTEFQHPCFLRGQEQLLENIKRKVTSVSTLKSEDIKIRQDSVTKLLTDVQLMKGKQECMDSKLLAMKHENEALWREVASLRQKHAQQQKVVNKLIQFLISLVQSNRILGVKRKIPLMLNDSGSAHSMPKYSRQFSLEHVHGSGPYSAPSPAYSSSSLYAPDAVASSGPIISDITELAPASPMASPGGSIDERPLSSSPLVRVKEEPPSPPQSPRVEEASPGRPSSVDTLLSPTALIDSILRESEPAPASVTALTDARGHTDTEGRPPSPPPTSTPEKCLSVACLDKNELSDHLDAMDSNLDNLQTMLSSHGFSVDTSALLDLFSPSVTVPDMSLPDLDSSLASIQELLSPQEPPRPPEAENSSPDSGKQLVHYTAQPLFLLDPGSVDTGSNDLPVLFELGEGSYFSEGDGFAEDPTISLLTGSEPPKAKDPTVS
Chain of CRX (O43186 whole entry): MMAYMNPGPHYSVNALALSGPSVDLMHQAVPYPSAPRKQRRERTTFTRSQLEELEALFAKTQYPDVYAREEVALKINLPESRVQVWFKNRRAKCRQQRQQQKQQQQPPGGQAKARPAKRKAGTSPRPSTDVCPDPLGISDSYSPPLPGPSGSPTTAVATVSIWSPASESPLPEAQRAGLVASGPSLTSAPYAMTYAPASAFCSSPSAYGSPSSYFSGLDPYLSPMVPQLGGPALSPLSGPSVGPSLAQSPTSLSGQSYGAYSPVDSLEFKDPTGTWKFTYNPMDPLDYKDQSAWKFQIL
Chain of ELF4 (Q99607 whole entry): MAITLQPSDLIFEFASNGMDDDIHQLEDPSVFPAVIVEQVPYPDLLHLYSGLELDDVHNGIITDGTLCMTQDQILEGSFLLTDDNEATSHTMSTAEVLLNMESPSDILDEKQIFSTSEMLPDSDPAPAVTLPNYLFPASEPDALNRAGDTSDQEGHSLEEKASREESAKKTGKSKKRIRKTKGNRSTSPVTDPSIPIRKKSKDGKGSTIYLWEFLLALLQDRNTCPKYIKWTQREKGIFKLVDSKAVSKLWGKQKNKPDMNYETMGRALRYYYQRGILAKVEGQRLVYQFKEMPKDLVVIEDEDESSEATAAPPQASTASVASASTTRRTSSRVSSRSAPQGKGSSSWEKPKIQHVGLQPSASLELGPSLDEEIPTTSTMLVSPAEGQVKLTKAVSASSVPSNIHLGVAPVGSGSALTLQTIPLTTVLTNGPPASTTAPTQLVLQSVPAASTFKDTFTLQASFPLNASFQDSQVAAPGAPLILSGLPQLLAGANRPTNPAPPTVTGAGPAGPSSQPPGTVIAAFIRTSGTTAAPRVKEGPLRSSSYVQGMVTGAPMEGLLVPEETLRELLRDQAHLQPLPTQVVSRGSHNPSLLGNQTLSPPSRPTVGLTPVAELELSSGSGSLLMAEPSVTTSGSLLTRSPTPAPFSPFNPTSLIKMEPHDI

Sequence: ATTTGG
- binding signal (FLI1): 1.44 fold enrichment (6-mer frequency, TF over GST control)
- binding signal (ELK1): 1.33 fold enrichment (6-mer frequency, TF over GST control)
- binding signal (GABPA): 1.39 fold enrichment (6-mer frequency, TF over GST control)
- binding signal (ERG): 1.36 fold enrichment (6-mer frequency, TF over GST control)
- binding signal (ELF1): 1.36 fold enrichment (6-mer frequency, TF over GST control)
- binding signal (EHF): 1.35 fold enrichment (6-mer frequency, TF over GST control)
- binding signal (SPI1): 1.38 fold enrichment (6-mer frequency, TF over GST control)
- binding signal (SPIB): 1.32 fold enrichment (6-mer frequency, TF over GST control)
- binding signal (ELK3): 1.33 fold enrichment (6-mer frequency, TF over GST control)
- binding signal (FEV): 1.4 fold enrichment (6-mer frequency, TF over GST control)
- binding signal (ETV5): 1.36 fold enrichment (6-mer frequency, TF over GST control)
- binding signal (HSF1): 1.5 fold enrichment (6-mer frequency, TF over GST control)
- binding signal (SPIC): 1.34 fold enrichment (6-mer frequency, TF over GST control)
- binding signal (ELF4): 1.26 fold enrichment (6-mer frequency, TF over GST control)
- binding signal (ELK4): 1.43 fold enrichment (6-mer frequency, TF over GST control)
- binding signal (ETV2): 1.37 fold enrichment (6-mer frequency, TF over GST control)
- binding signal (ELF3): 1.44 fold enrichment (6-mer frequency, TF over GST control)
- binding signal (CRX): 1.73 fold enrichment (6-mer frequency, TF over GST control)
- binding signal (ETV1): 1.36 fold enrichment (6-mer frequency, TF over GST control)
